# Data: PubChem BioAssay
# Inconclusive results are not listed. Activity calls are given as the source filed them.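 The calls were made as follows, unless noted: active = normalized viability below 100% at a tested concentration; inactive = the rest.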 Bridge positions count the residues as written; N and C are the ends. Square brackets hold non-standard residues; d marks the D form. Peptide text beside a SMILES is read from it. * marks the point of attachment. X2 = CCC(C)C(N)C1=NC(C(=O)*)CS1; dOrn = NCCC[C@@H](N)C(=O)O
# Legend:
# [1] = viability loss in pontine glioma line – cell-based, SU-DIPG-XIII, MIPE5.0, CellTiter-Glo, qHTS, dose response (AID 1347064; cut-off not given, nearly all actives have AC50 up to about 23 µM;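 as to AC50: cells exposed to compound for 48 hours before the viability read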); settings: CellTiter-Glo ATP luminescence
# [2] = viability loss in pontine glioma line – cell-based, SU-DIPG-XXV, MIPE5.0, CellTiter-Glo, qHTS, dose response (AID 1347065; cut-off not given, nearly all actives have AC50 up to about 26 µM;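 also: cells exposed to compound for 48 hours before ATP readout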); settings: CellTiter-Glo ATP luminescence
# [3] = JHH-DIPG-1 glioma cell viability, MIPE5.0 library, CellTiter-Glo luminescence, qHTS (AID 1347067; cut-off not given, nearly all actives have AC50 up to about 26 µM;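 also: cells exposed to compound for 48 hours before readout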); settings: JHH-DIPG-1 glioma viability, CellTiter-Glo ATP luminescence
# [4] = growth inhibition of DIPG cells – cell-based, MIPE5.0 library, qHTS (AID 1347068; cut-off not given, nearly all actives have IC50 up to about 30 µM;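 as to IC50: cells exposed to compound for 48 hours before viability readout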); settings: SU-DIPG-XXV viability
# [5] = P. berghei load reduction in hepatocytes – cell-based, HepG2, luciferase luminescence, HepG2 viability, primary screen (AID 624349; in the data active = parasite load remaining mostly below about 12%, no sharp cut-off; inactive = mostly above about 10%;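 also: 100% = mean of DMSO negative control wells on the same plate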); settings: P. berghei liver stage in HepG2, luciferase luminescence, concentration not given here; parasite load remaining: stronger effect = lower value; viability: measured here: HepG2 viability without parasites
# [6] = growth inhibition of DIPG cells – cell-based, MIPE4.0 library, CellTiter-Glo luminescence, qHTS (AID 1347066; cut-off not given, nearly all actives have AC50 up to about 30 µM;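 also: cells exposed to compound for 48 hours before readout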); settings: SU-DIPG-VI viability, CellTiter-Glo ATP luminescence
# [7] = viability loss with induced miR-34 in A549 – imaging, A549 dox-inducible miR-34, nuclei and caspase counts, primary screen (AID 1347080;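 active = compounds whose cell count with miR-34 switched on is under 0.7 times the count with it off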); settings: A549 miR-34 inducible, Hoechst nuclei count, 48 h
# [8] = MELAS cybrid and Rieske KO viability enhancers – cell-based, MELAS cybrids, Rieske KO mouse fibroblasts, CellTiter-Glo, primary screen (AID 1508586;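 active = mean z-score across replicates of 1.96 or higher in either the MELAS or the Rieske mutant cell line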;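 also: z relative to plate mean and SD of compound and empty wells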); settings: low glucose
# [9] = compounds altering viability of human ES cells (AID 493140; call rule not given here;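 also: cells exposed to compounds for four days before counting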); settings: human embryonic stem cell survival screen; stronger effect = higher value
# [10] = drug combination growth inhibition, ovarian cancer – cell-based, oncology-focused library, rucaparib conditional, profiling panel (AID 1508598); settings: patient-derived ovarian cancer cells, CellTiter-Glo viability, 144 h, stronger effect = lower value
# [11] = stronger effect = lower value, cell number ratio, induced over uninduced
# [12] = measured here: relative caspase fold change +Dox/-Dox
# [13] = measured here: total cells with miR-34 induction, stronger effect = lower value
# [14] = measured here: total cells without miR-34 induction
# [15] = MELAS cybrid survival, CellTiter-Glo 48 h, stronger effect = higher value
# [16] = Rieske KO mouse fibroblast survival, CellTiter-Glo 72 h
smiles,measurement,setting,value
N#Cc1ccc(-c2c(-c3ncn[nH]3)sc(N3CCOCC3)c2C#N)c(F)c1,AC50,[1],5.9 µM (active)
same,AC50,[2],1.48 µM (active)
same,AC50,[3],10.5 µM (active)
same,IC50,[4],4.68 µM (active)
NC(=O)c1cccc(-c2cc(Nc3ccc(OC(F)(F)F)cc3)ncn2)c1,parasite load remaining,[5],33% (inactive)
same,viability,[5],100%
same,AC50,[1],20.9 µM (active)
same,AC50,[2],20.9 µM (active)
same,outcome,[6],inactive
same,AC50,[3],20.9 µM (active)
same,IC50,[4],18.6 µM (active)
same,fold change,[7]; [11],0.899 (inactive)
same,fold change,[7]; [12],1.65
same,cell count,[7]; [13],7160
same,cell count,[7]; [14],7960
same,z-score,[8]; [15],-0.11 (inactive)
same,z-score,[8]; [16],-0.362
Cc1ccc(-n2c(C)cc(-c3nnc4n3CCCCC4)c2C)cc1,AC50,[1],14.8 µM (active)
same,AC50,[2],20.9 µM (active)
same,AC50,[3],18.6 µM (active)
CCCCOC(=O)NS(=O)(=O)c1sc(CC(C)C)cc1-c1ccc(Cn2ccnc2)cc1,outcome,[1],inactive
same,AC50,[2],20.9 µM (active)
same,AC50,[3],20.9 µM (active)
same,outcome,[4],inactive
COCc1c(-c2ccc(NC(=O)Nc3cc(C(F)(F)F)ccc3F)c(F)c2)c2c(N)ncnn2c1CN1CCOCC1,AC50,[1],0.295 µM (active)
same,AC50,[2],0.186 µM (active)
same,AC50,[3],6.61 µM (active)
same,IC50,[4],7.42 µM (active)
CN(C)N(C)C(=O)[C@@]1(Cc2ccccc2)CCCN(C(=O)[C@@H](Cc2c[nH]c3ccccc23)NC(=O)C(C)(C)N)C1,outcome,[1],inactive
same,outcome,[2],inactive
same,outcome,[3],inactive
same,outcome,[4],inactive
COC(=O)N[C@@H](C)CNc1nccc(-c2cn(C(C)C)nc2-c2cc(Cl)cc(NS(C)(=O)=O)c2F)n1,outcome,[1],inactive
same,AC50,[2],1.48 µM (active)
same,outcome,[4],inactive
C[C@H](Nc1ncnc2nc[nH]c12)c1cc2ccc(F)cc2nc1-c1ccccn1,outcome,[1],inactive
same,outcome,[3],inactive
same,outcome,[4],inactive
CCC(C)C(N)C1=NC(C(=O)N[C@@H](CC(C)C)C(=O)N[C@H](CCC(=O)O)C(=O)N[C@H](C(=O)N[C@H]2CCCCNC(=O)[C@H](CC(N)=O)NC(=O)[C@@H](CC(=O)O)NC(=O)[C@H](Cc3cnc[nH]3)NC(=O)[C@@H](Cc3ccccc3)NC(=O)[C@H]([C@@H](C)CC)NC(=O)[C@@H](CCCN)NC2=O)[C@@H](C)CC)CS1 (some centres not stated) (X2-L[dE]IK[dOrn]I[dF]H[dD]N; lactam 4-C),survival,[9],9.33 (inactive)
same,parasite load remaining,[5],69.3% (inactive)
same,viability,[5],103%
same,outcome,[1],inactive
same,outcome,[2],inactive
same,outcome,[3],inactive
same,outcome,[4],inactive
same,fold change,[7]; [11],0.898 (inactive)
same,fold change,[7]; [12],1.36
same,cell count,[7]; [13],9810
same,cell count,[7]; [14],10900
same,z-score,[8]; [15],0.499 (inactive)
same,z-score,[8]; [16],-0.0886
CN(C)Cc1cccc(N=C(c2ccccc2)c2c(O)[nH]c3cc(C(=O)N(C)C)ccc23)c1,outcome,[1],inactive
same,outcome,[6],inactive
same,IC50,[4],18.6 µM (active)
same,fold change,[7]; [11],0.785 (inactive)
same,fold change,[7]; [12],1.01
same,cell count,[7]; [13],3180
same,cell count,[7]; [14],4050
same,z-score,[8]; [15],-0.347 (inactive)
same,z-score,[8]; [16],0.635
COc1cc(N2CCN(C)CC2)ccc1Nc1nccc(-c2cn(C)c3cnccc23)n1,AC50,[1],10.5 µM (active)
same,AC50,[2],13.2 µM (active)
same,AC50,[3],18.6 µM (active)
same,outcome,[4],inactive
same,fold change,[7]; [11],0.785 (inactive)
same,fold change,[7]; [12],1.02
same,cell count,[7]; [13],4990
same,cell count,[7]; [14],6360
same,z-score,[8]; [15],1.95 (inactive)
same,z-score,[8]; [16],-5.23
Cc1ccc2nc(NC(=O)CSc3nc4c(c(=O)n3-c3ccccc3)SCC4)sc2c1,outcome,[1],inactive
same,outcome,[6],inactive
same,outcome,[3],inactive
same,outcome,[4],inactive
same,fold change,[7]; [11],1.08 (inactive)
same,fold change,[7]; [12],1.26
same,cell count,[7]; [13],7960
same,cell count,[7]; [14],7340
same,z-score,[8]; [15],-0.206 (inactive)
same,z-score,[8]; [16],-0.109
same,viability,"[10]; at 0.000305 µM, OCI-C5x cells, with rucaparib 10 µM, 100% = cells with rucaparib alone",116% (inactive)
same,viability,"[10]; at 0.000305 µM, OCI-C5x cells, without rucaparib",106% (inactive)
same,viability,"[10]; at 0.000305 µM, OCI-P5x cells, with rucaparib 20 µM, 100% = cells with rucaparib alone",106% (inactive)
same,viability,"[10]; at 0.000305 µM, OCI-P5x cells, without rucaparib",100% (inactive)
same,viability,"[10]; at 0.00122 µM, OCI-C5x cells, with rucaparib 10 µM, 100% = cells with rucaparib alone",113% (inactive)
same,viability,"[10]; at 0.00122 µM, OCI-C5x cells, without rucaparib",109% (inactive)
same,viability,"[10]; at 0.00122 µM, OCI-P5x cells, with rucaparib 20 µM, 100% = cells with rucaparib alone",102% (inactive)
same,viability,"[10]; at 0.00122 µM, OCI-P5x cells, without rucaparib",101% (inactive)
same,viability,"[10]; at 0.00488 µM, OCI-C5x cells, with rucaparib 10 µM, 100% = cells with rucaparib alone",113% (inactive)
same,viability,"[10]; at 0.00488 µM, OCI-C5x cells, without rucaparib",118% (inactive)
same,viability,"[10]; at 0.00488 µM, OCI-P5x cells, with rucaparib 20 µM, 100% = cells with rucaparib alone",107% (inactive)
same,viability,"[10]; at 0.00488 µM, OCI-P5x cells, without rucaparib",95.3% (active)
same,viability,"[10]; at 0.0195 µM, OCI-C5x cells, with rucaparib 10 µM, 100% = cells with rucaparib alone",116% (inactive)
same,viability,"[10]; at 0.0195 µM, OCI-C5x cells, without rucaparib",114% (inactive)
same,viability,"[10]; at 0.0195 µM, OCI-P5x cells, with rucaparib 20 µM, 100% = cells with rucaparib alone",105% (inactive)
same,viability,"[10]; at 0.0195 µM, OCI-P5x cells, without rucaparib",99.2% (active)
same,viability,"[10]; at 0.0781 µM, OCI-C5x cells, with rucaparib 10 µM, 100% = cells with rucaparib alone",112% (inactive)
same,viability,"[10]; at 0.0781 µM, OCI-C5x cells, without rucaparib",115% (inactive)
same,viability,"[10]; at 0.0781 µM, OCI-P5x cells, with rucaparib 20 µM, 100% = cells with rucaparib alone",101% (inactive)
same,viability,"[10]; at 0.0781 µM, OCI-P5x cells, without rucaparib",99.7% (active)
same,viability,"[10]; at 0.313 µM, OCI-C5x cells, with rucaparib 10 µM, 100% = cells with rucaparib alone",112% (inactive)
same,viability,"[10]; at 0.313 µM, OCI-C5x cells, without rucaparib",115% (inactive)
same,viability,"[10]; at 0.313 µM, OCI-P5x cells, with rucaparib 20 µM, 100% = cells with rucaparib alone",106% (inactive)
same,viability,"[10]; at 0.313 µM, OCI-P5x cells, without rucaparib",94.9% (active)
same,viability,"[10]; at 1.25 µM, OCI-C5x cells, with rucaparib 10 µM, 100% = cells with rucaparib alone",117% (inactive)
same,viability,"[10]; at 1.25 µM, OCI-C5x cells, without rucaparib",114% (inactive)
same,viability,"[10]; at 1.25 µM, OCI-P5x cells, with rucaparib 20 µM, 100% = cells with rucaparib alone",97.6% (active)
same,viability,"[10]; at 1.25 µM, OCI-P5x cells, without rucaparib",97.1% (active)
same,viability,"[10]; at 5 µM, OCI-C5x cells, with rucaparib 10 µM, 100% = cells with rucaparib alone",164% (inactive)
same,viability,"[10]; at 5 µM, OCI-C5x cells, without rucaparib",162% (inactive)
same,viability,"[10]; at 5 µM, OCI-P5x cells, with rucaparib 20 µM, 100% = cells with rucaparib alone",76.9% (active)
same,viability,"[10]; at 5 µM, OCI-P5x cells, without rucaparib",95.4% (active)
COc1cccc([C@@H](C)NCCCc2ccccc2Cl)c1,outcome,[1],inactive
same,outcome,[6],inactive
same,outcome,[3],inactive
same,outcome,[4],inactive
C=C1[C@H](OC(=O)/C=C(\C)CC)C[C@@H](C(C)C)[C@@H]2[C@H]([C@@H](C)OC(C)=O)C(=O)C[C@@H]12,AC50,[1],18.6 µM (active)
same,AC50,[3],18.6 µM (active)
same,outcome,[4],inactive
CCN(CCCOc1ccc2c(Nc3cc(CC(=O)Nc4cccc(F)c4)[nH]n3)ncnc2c1)CCOP(=O)(O)O,outcome,[1],inactive
same,AC50,[2],1.18 µM (active)
same,outcome,[4],inactive
